Source: PubChem BioAssay AID463173 (ICCB-Longwood Screening Facility, Harvard Medical School, 2010)
Out of some 52,000 compounds screened, about 4,300 (8.3%) were called active. This is one part of a sample in which actives are shown more often than they occur. Unmarked numbers belong to inactive results. Cut-off read from the data, not from the text of the source: active = survival mostly below about 52% (no sharp cut-off); inactive = mostly above about 56%.

These compounds were tested on DeltatarO mutant (assay: growth inhibition of S. aureus wild type versus tarO mutant, primary screen, teichoic acid synthesis inhibitors, RN4220, OD600 (AID 463173)). Conditions: OD600, 18 h, stronger effect = lower value, screened at 18.75 µg/mL (by protocol).
For `COc1ccc(CNc2ccc(-c3ccc(OC)cc3)nn2)cc1`, the survival was 80%.
Work on `Cc1ccc(C(C(=O)NC2CCCCC2)N(C(=O)C2COc3ccccc3O2)c2ccc3c(c2)OCO3)o1` (stereo not drawn) yielded a survival of 77%.
`CCOc1ccccc1OCCCCn1c(-c2ccc(Cl)cc2)nc2ccccc2c1=O` showed a survival of 45%.
`Cc1ccc(NC(=O)C2CCN(S(=O)(=O)c3c(C)noc3C)CC2)cc1C` gave a survival of 91%.
Work on `CCCSc1ncc(Cl)c(C(=O)Nc2nc3ccc(OCC)cc3s2)n1` yielded a survival of 63%.
Work on `CC(=O)Nc1ccc(NCc2cccs2)cc1` yielded a survival of 101%.
With `Cc1ccccc1Cn1c(=O)n(Cc2ccc3c(c2)OCO3)c(=O)c2oc3ccccc3c21` the survival was 110%.
Compound `CCOC(=O)c1c(-c2ccc(OC)cc2)oc2ccc(OCc3ccc(C(=O)OC)cc3)cc12` has a survival of 48%.
Work on `COc1ccccc1CC(=O)Nc1ccc2nc(N3CCC(C)CC3)cc(C)c2c1` yielded a survival of 61%.
For `Cc1noc(Cn2c(=O)c3cc4c(cc3n(CC(=O)Nc3ccccc3F)c2=O)OCO4)n1`, the survival was 77%.
In the case of `CCCCCCNc1nc(Oc2ccccc2)nc(Oc2ccccc2)n1`, the survival was 62%.
Work on `COc1ccc(NC(=O)CCCN2C(=O)COc3ccc(C)cc32)cc1OC` yielded a survival of 119%.
With `COc1cc2c(cc1NC(=O)COc1ccc(Cl)cc1)oc1ccccc12` the survival was 46% (active).
For `O=c1[nH]c2ccccc2nc1/C=C(\O)c1ccccc1`, the survival was 83%.
`COc1ccc(NC(=O)Cn2c(=O)n(-c3ccccc3)c(=O)c3c4c(sc32)CCCC4)cc1` showed a survival of 98%.
Work on `COc1ccc(C(=O)Nc2nc3n(n2)C(c2ccc(Cl)cc2)C=C(c2ccccc2)N3)cc1OC` (stereo not drawn) yielded a survival of 59%.
Work on `Cc1oc(-c2ccc(Cl)cc2)nc1CN1CCCC(C(=O)NCCc2ccc(Cl)cc2)C1` (stereo not drawn) yielded a survival of 54%.
For `CCN(CC)N=Nc1ccc(S(=O)(=O)Nc2nc(C)cc(C)n2)cc1`, the survival was 100%.
For `O=C(CCCCn1c(=O)c2ccccc2n(Cc2ccccc2Cl)c1=O)NCc1ccc2c(c1)OCO2`, the survival was 78%.
With `Cc1ccc(-c2cc(C(F)(F)F)n3nc(-c4cccc(Br)c4)cc3n2)cc1` the survival was 46% (active).
With `CN(C)c1ccc(NC(=O)CC(NCc2cccnc2)C(=O)O)cc1` (stereo not drawn) the survival was 76%.
`Cc1ccc(CNc2nc(-c3ccco3)nn2S(=O)(=O)c2ccc3ccccc3c2)cc1` showed a survival of 115%.
`O=C(Nc1nccs1)c1cccc(C(=O)Nc2nccs2)c1` was tested, and the survival was 98%.
Work on `CCOc1ccc(C(=O)Nc2cc(-c3nc4ccccc4o3)ccc2C)cc1Cl` yielded a survival of 51%.
`COc1ccc(N2CC(NC(=O)c3ccco3)CC2=O)cc1OC` (stereo not drawn) showed a survival of 89%.
In the case of `CCOC(=O)c1ccc(NC(=O)c2c(NC(C)=O)sc3c2CCC(C)C3)cc1` (stereo not drawn), the survival was 47%.
For `CCOC(=O)c1cc(S(=O)(=O)Nc2cc(C)c(Cl)cc2OC)[nH]n1`, the survival was 77%.
In the case of `CCOc1cc2sc(N3CCC(C(=O)Nc4ccc(C(C)C)cc4)CC3)nc2cc1Br`, the survival was 75%.
For `COc1ccc(CNC(=O)Cc2c(C)c3cc4c(C)coc4c(C)c3oc2=O)cc1OC`, the survival was 67%.
In the case of `Fc1ccc(Cc2cn3cc(-c4ccccc4)nc3s2)cc1`, the survival was 51% (active).
Work on `Cc1ccc(NC(=O)CSc2nc3ccccc3c3nc(CCn4cncc4C)nn23)c(C)c1` yielded a survival of 75%.
Compound `Cc1cc(N2CCN(C)CC2)nc2ccc(NC(=O)c3ccccc3F)cc12` has a survival of 122%.
Work on `CCCC1=Nc2cc(C(=O)NCc3ccc(OC)cc3)ccc2Sc2ccc(C)cc21` yielded a survival of 70%.
Work on `Cc1ccc(NC(=O)CSc2nc(-c3ccc(F)cc3)cc(C(F)(F)F)c2C#N)cc1` yielded a survival of 63%.
Compound `Cc1ccc2c(c1)c1c(c(=O)n(Cc3ccccc3)c(=O)n1CC(=O)Nc1ccccc1C)n2C` has a survival of 99%.
`COC(=O)c1cnn(-c2ccc(C(=O)Nc3ccc(C(C)=O)cc3)cc2)c1N` was tested, and the survival was 63%.
In the case of `CCOC(=O)c1nnn(C(CC)C(=O)Nc2c(C)cccc2C)c1C(=O)OCC` (stereo not drawn), the survival was 100%.
`COc1ccc(C)cc1Nc1c2c(nc3nc(-c4cccs4)nn13)CCCC2` gave a survival of 91%.
`Cc1ccccc1CCNC(=O)c1ccc2c(c1)nc1n2CCOC1` showed a survival of 84%.
`Cc1ccc(-c2noc(CN(C3CCCCC3)S(=O)(=O)c3ccc(F)cc3)n2)cc1` was tested, and the survival was 78%.
With `O=C(Cn1cnc2nc3c(cc2c1=O)CCCC3)Nc1ccc(F)cc1Cl` the survival was 88%.
In the case of `CCOC(=O)c1cccc(NC(=O)COc2ccc3c(C)cc(=O)oc3c2)c1`, the survival was 70%.
`Cc1cc(C)cc(Nc2cc(C(=O)NC3CCCCC3)c3ccccc3n2)c1` showed a survival of 116%.
For `COc1ccc(CCNC(=O)c2cccc(Nc3nc4ccccc4nc3-n3nc(C)cc3C)c2)cc1OC`, the survival was 91%.
For `CCCN(CCC)CC(O)Cn1cc(/C=C/C(=O)c2ccc(C)cc2)c2ccccc21` (stereo not drawn), the survival was -2% (active).
`CCOc1ccc(-c2cc(C(=O)NCCc3ccc(OC)c(OC)c3)[nH]n2)cc1` showed a survival of 77%.
`CCOCCCNC(=O)Cn1ncc2c([nH]c3ccc(C)cc32)c1=O` was tested, and the survival was 83%.
For `O=C(Nc1nnc(S(=O)(=O)N2CCc3ccccc32)s1)c1ccccc1Cl`, the survival was 20% (active).
For `COc1ccccc1N1CCN(C(=O)Cn2ncc3c2-c2cc(C)ccc2OC3)CC1`, the survival was 58%.
`O=C(NC1CCCC1)C(c1ccccc1)N(Cc1ccccc1F)C(=O)c1ccco1` (stereo not drawn) was tested, and the survival was 102%.
`COc1cc(NC(=O)Cn2nc(C(F)(F)F)c3c2CCC3)cc(OC)c1OC` was tested, and the survival was 130%.
In the case of `O=C(NCCc1ccc(Cl)cc1)c1ccc2c(c1)N(Cc1ccc(F)cc1)C(=O)CS2`, the survival was 37% (active).
In the case of `CCOc1ccc(NC(=O)Cn2c(=O)n(-c3ccccc3)c(=O)c3c4c(sc32)CCCC4)cc1`, the survival was 90% (active).
`COc1ccc(C2=CC(c3ccc(F)cc3)n3ncc(C(=O)Nc4ccc(C)cc4)c3N2)cc1` (stereo not drawn) showed a survival of 106%.
For `O=c1c2cnn(-c3ccc(Cl)cc3)c2ncn1Cc1ccc(Cl)cc1Cl`, the survival was 102%.
Work on `COc1ccc(CC(=O)NC2CC(=O)N(c3ccc(C)c(C)c3)C2)cc1OC` (stereo not drawn) yielded a survival of 63%.
With `CC(C)Sc1ncc(Cl)c(C(=O)Nc2ccc(S(=O)(=O)N3CCCCC3)cc2)n1` the survival was 57%.
For `COc1ccc(-c2ccc(CCC(=O)O)n2-c2ccccc2O)cc1`, the survival was 124%.
`CCCCOc1ccc(CNC(=O)C2COc3ccc(OC)cc3C2)cc1` (stereo not drawn) showed a survival of 94%.
`COc1ccccc1-c1noc(-c2ccc(N3CCOCC3)c([N+](=O)[O-])c2)n1` gave a survival of 100%.
`Cc1cccc(CC(=O)N2CC(=O)Nc3ccc(F)cc3C2c2ccccc2)c1` (stereo not drawn) was tested, and the survival was 53% (active).
`COc1ccc(C2C(C(=O)Nc3ccccc3)=C(C)Nc3nc(SCC(=O)c4ccc(C)cc4)nn32)cc1` (stereo not drawn) showed a survival of 71%.
Work on `COc1ccc(CCN2C(=O)CN(C3CCCCCC3)C(=O)C2c2ccc(Cl)cc2)cc1OC` (stereo not drawn) yielded a survival of 81%.
For `COc1cccc(C(=O)Nc2nc(-c3ccc(Br)cc3)ns2)c1`, the survival was 65%.
In the case of `Cc1ccc(N2CC(c3nc(-c4ccc(Cl)cc4)no3)CC2=O)cc1F` (stereo not drawn), the survival was 98%.
With `Cc1ccc(C(c2sc3nc(-c4ccco4)nn3c2O)N2CCCCC2)cc1` (stereo not drawn) the survival was 93%.
Work on `Cc1cccc(CN2C(=O)c3ccccc3S(=O)(=O)c3ccc(C(=O)NC4CCCCC4)cc32)c1` yielded a survival of 79%.
For `OC1COCc2nc3ccccc3n2C1` (stereo not drawn), the survival was 57% (active).
`O=S(=O)(Nc1ccc(-c2ccc(N3CCCC3)nn2)cc1)c1ccccc1Cl` was tested, and the survival was 66%.
`Cc1ccc2nc(CSc3nnc(NC(=O)C(C)C)s3)cc(=O)n2c1` was tested, and the survival was -1% (active).
Work on `CCCSc1ncc(Cl)c(C(=O)Nc2ccc(S(=O)(=O)N3CCCCC3C)cc2)n1` (stereo not drawn) yielded a survival of 51%.
With `Cc1c(C(=O)NCc2ccc(Cl)cc2)sc2nc3n(c(=O)c12)CCC3` the survival was 102%.
`Cc1oc(-c2ccc(Cl)cc2)nc1CN1CCCC(C(=O)NCc2ccc(Cl)cc2)C1` (stereo not drawn) showed a survival of 59%.
For `CCCCN(CC)C(=O)CSc1c2c(nc3ccc(Cl)cc13)CCCC2`, the survival was -2% (active).
`c1ccc(Nc2c(-c3ccccc3)nc3ncccn23)cc1` gave a survival of 81%.
With `COc1cc(OC)c(NC(=O)N2CCCn3nc(C)cc32)cc1Cl` the survival was 47% (active).
For `O=C(NCc1ccccc1)c1ccc2c(c1)N(Cc1ccccc1F)C(=O)c1ccccc1S2=O` (stereo not drawn), the survival was 92%.
For `COc1ccc(Cl)cc1NC(=O)c1ccc2c(c1)CCN2S(C)(=O)=O`, the survival was 81%.
With `CCC(=O)n1nc(-c2cccnc2)nc1NCc1ccc(F)cc1` the survival was 88%.
In the case of `COc1cc(-c2nc(SCC(=O)Nc3ccc(C)cc3)c(-c3ccc(F)cc3)[nH]2)cc(OC)c1OC`, the survival was 91%.
For `Cc1ccc(S(=O)(=O)N2CCCC2C(N)=O)cc1` (stereo not drawn), the survival was 59%.
For `CCC(=O)N1CCc2cc(CNS(=O)(=O)c3ccc(Br)s3)ccc21`, the survival was 47% (active).
With `CCOc1ccccc1N(CC)C(=O)Cn1ncc2c([nH]c3ccccc32)c1=O` the survival was 46% (active).
For `Cc1ccc(CNCc2c(C(=O)O)n(Cc3ccc(C)cc3)c3cc(C)ccc23)cc1`, the survival was 2% (active).
`Cn1c(=O)n(C)c2cc(CNCc3ccc(F)cc3)ccc21` was tested, and the survival was 92%.
For `O=C(CNS(=O)(=O)c1ccc(Br)s1)N1CCN(c2ccccc2F)CC1`, the survival was 36% (active).
Work on `Cc1nnc(NC(=O)CSCc2cc(=O)c3ccc(C)c(C)c3[nH]2)s1` yielded a survival of 73%.
Work on `Cc1ccccc1C(=O)Nc1sc2c(c1C(=O)N1CCCCC1)CCC(C)C2` (stereo not drawn) yielded a survival of 49%.
